Measurements from PubChem BioAssay (NCATS).
Inconclusive results are not listed. The source made the active and inactive calls. Calls follow the shape of the dose curve; as a rule, active = well fitted curve in the direction sought with a large enough effect; inconclusive = small, poorly fitted or top-dose-only effect, or another doubt; inactive = no such curve, though single readings can be large; an effect the other way counts as inactive or inconclusive.

Legend:
[1] = qHTS of pediatric cancer cell lines to identify multiple opportunities for drug repurposing: Primary screen for Rh30 cells (AID 1347107); also: series mostly up to about 46 µM; nearly all actives have a fitted effect of over 75% in size
Outline: (§1)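 Cells (500-1,000/well) in growth media were settled 5 h at 37 degrees C, then given compounds for 48 h. Viability was read as CellTiter-Glo luminescence. Primary runs used MIPE at 11 points (0.78 nM-46 µM) and NPC at 8 points (0.59 nM-46 µM); follow-ups used 11 points.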

[2] = qHTS of pediatric cancer cell lines to identify multiple opportunities for drug repurposing: Primary screen for Rh41 cells (AID 1347108);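 also: series mostly up to about 46 µM; luminescence drop marks cytotoxic hits; nearly all actives have a fitted effect of over 70% in size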
Outline: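 CRCs from 8- or 11-point titrations (lowest final 0.59 nM NPC, 0.78 nM MIPE). Cell viability: CellTiter-Glo after 48 h incubation, 15 min room-temperature development, luminescence imaging.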

[3] = qHTS of pediatric cancer cell lines to identify multiple opportunities for drug repurposing: Confirmatory screen for NB1643 cells (AID 1347109); also: nearly all actives have a fitted effect of over 45% in size; also: potency is read from the fitted curve at half-maximal effect
Outline: as §1

[4] = qHTS of pediatric cancer cell lines to identify multiple opportunities for drug repurposing: Confirmatory screen for SK-N-MC cells (AID 1347111);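 also: cells exposed to compound for 48 h before the readout; nearly all actives have a fitted effect of over 70% in size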; also: potency is read from the fitted curve at half-maximal effect
Outline: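 Metabolically active cells were quantified by ATP-dependent luminescence (CellTiter-Glo, 15 min at room temperature) following 48 h treatment. Cells had been plated at 500-1,000 per well and settled for 5 h beforehand.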

[5] = qHTS of pediatric cancer cell lines to identify multiple opportunities for drug repurposing: Confirmatory screen for LAN-5 cells (AID 1347113); also: nearly all actives have a fitted effect of over 65% in size; also: potency is read from the fitted curve at half-maximal effect
Outline: as §1

[6] = qHTS of pediatric cancer cell lines to identify multiple opportunities for drug repurposing: Confirmatory screen for BT-37 cells (AID 1347117); also: nearly all actives have a fitted effect of over 55% in size; also: potency is read from the fitted curve at half-maximal effect
Outline: as §1

[7] = qHTS of pediatric cancer cell lines to identify multiple opportunities for drug repurposing: Confirmatory screen for U-2 OS cells (AID 1347122); also: nearly all actives have a fitted effect of over 65% in size
Outline: as §1

[8] = qHTS of pediatric cancer cell lines to identify multiple opportunities for drug repurposing: Confirmatory screen for Rh41 cells (AID 1347123);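 also: 48 h compound exposure; nearly all actives have a fitted effect of over 60% in size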; also: potency is read from the fitted curve at half-maximal effect
Outline: as §1

[9] = qHTS of pediatric cancer cell lines to identify multiple opportunities for drug repurposing: Confirmatory screen for Rh18 cells (AID 1347125); also: nearly all actives have a fitted effect of over 55% in size; also: potency is read from the fitted curve at half-maximal effect
Outline: as §1

[10] = qHTS of pediatric cancer cell lines to identify multiple opportunities for drug repurposing: Confirmatory screen for Rh30 cells (AID 1347126); also: nearly all actives have a fitted effect of over 55% in size; also: potency is read from the fitted curve at half-maximal effect
Outline: as §1

[11] = qHTS of pediatric cancer cell lines to identify multiple opportunities for drug repurposing: Confirmatory screen for A673 cells (AID 1347110);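 also: potency is read from the fitted curve at half-maximal effect; cells exposed to compound for 48 h before the viability read; nearly all actives have a fitted effect of over 65% in size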
Outline: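 Concentration-response curves came straight from titrations: 11 points (0.78 nM to 46 µM) for MIPE and several concentrations (0.59 nM to 46 µM) for NPC in primary, 11 points in follow-up. Readout: ATP luminescence at 48 h.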

[12] = qHTS of pediatric cancer cell lines to identify multiple opportunities for drug repurposing: Confirmatory screen for NB-EBc1 cells (AID 1347115);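 also: cells exposed to compound for 48 h before the viability read; nearly all actives have a fitted effect of over 45% in size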; also: potency is read from the fitted curve at half-maximal effect
Outline: as §1

[13] = qHTS of pediatric cancer cell lines to identify multiple opportunities for drug repurposing: Confirmatory screen for control Hh wild type fibroblast cells (AID 1347121); also: nearly all actives have a fitted effect of over 70% in size
Outline: as §1

[14] = biological target: N-terminal Xaa-Pro-Lys N-methyltransferase 1 (Homo sapiens) (UniProt Q9BV86); test: qHTS Assay for Inhibitors of N-terminal methyltransferase 1 (NTMT1): LOPAC validation of the NTMT1 SAHH-coupled ThioGlo3 Assay (AID 1347143);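 also: SAH from peptide methylation measured as thiol fluorescence via SAHH coupling and ThioGlo3; nearly all actives have a fitted effect of over 70% in size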; also: potency is read from the fitted curve at half-maximal effect
Outline: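 In this qHTS pilot against the LOPAC set, 125nM NTMT1 met compounds tested at multiple concentrations, and fluorescence was normalized to background.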

[15] = qHTS of pediatric cancer cell lines to identify multiple opportunities for drug repurposing: Confirmatory screen for MG 63 (6-TG R) cells (AID 1347119); also: nearly all actives have a fitted effect of over 55% in size
Outline: as §1

[16] = qHTS of pediatric cancer cell lines to identify multiple opportunities for drug repurposing: Confirmatory screen for OHS-50 cells (AID 1347128); also: potency is read from the fitted curve at half-maximal effect
Outline: as §1

[17] = qHTS of pediatric cancer cell lines to identify multiple opportunities for drug repurposing: Confirmatory screen for SK-N-SH cells (AID 1347129);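 also: cells exposed to compound for 48 h before viability read; nearly all actives have a fitted effect of over 60% in size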
Outline: as §1

Furin (Homo sapiens) = Furin (Homo sapiens) (UniProt P09958); test: Furin counterscreen qHTS for Zika virus inhibitors (AID 1347149)
Outline: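 Counterscreen measures cleavage of 2 microM BOC-RVRR-AMC, below its ~15 microM Km, by 5 nM full-length human furin at pH 7.0 after a 15-min compound preincubation. Inhibition derives from the 15-min fluorescence increase at 37C.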

[18] = qHTS of pediatric cancer cell lines to identify multiple opportunities for drug repurposing: Confirmatory screen for BT-12 cells (AID 1347112); also: nearly all actives have a fitted effect of over 55% in size
Outline: as §1

[19] = qHTS of pediatric cancer cell lines to identify multiple opportunities for drug repurposing: Confirmatory screen for SJ-GBM2 cells (AID 1347116); also: nearly all actives have a fitted effect of over 60% in size
Outline: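 Viability measured as metabolically active cells via CellTiter-Glo luminescence following 48 hours of compound exposure, 11-point dilutions in confirmatory testing. 500-1,000 cells/well plated 5 hours before dosing; controls were DMSO and 2.3 µM bortezomib.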

Measured: Potency

N-terminal Xaa-Pro-Lys N-methyltransferase 1 (Homo sapiens), sequence (Q9BV86 whole entry, looked up): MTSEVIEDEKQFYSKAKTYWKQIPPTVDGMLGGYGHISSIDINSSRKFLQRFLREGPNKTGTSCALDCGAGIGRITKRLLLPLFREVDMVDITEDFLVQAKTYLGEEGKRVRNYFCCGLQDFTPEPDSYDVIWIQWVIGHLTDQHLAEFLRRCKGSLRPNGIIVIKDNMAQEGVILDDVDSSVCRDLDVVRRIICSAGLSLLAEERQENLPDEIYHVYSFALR
Furin (Homo sapiens), sequence (P09958 whole entry, looked up): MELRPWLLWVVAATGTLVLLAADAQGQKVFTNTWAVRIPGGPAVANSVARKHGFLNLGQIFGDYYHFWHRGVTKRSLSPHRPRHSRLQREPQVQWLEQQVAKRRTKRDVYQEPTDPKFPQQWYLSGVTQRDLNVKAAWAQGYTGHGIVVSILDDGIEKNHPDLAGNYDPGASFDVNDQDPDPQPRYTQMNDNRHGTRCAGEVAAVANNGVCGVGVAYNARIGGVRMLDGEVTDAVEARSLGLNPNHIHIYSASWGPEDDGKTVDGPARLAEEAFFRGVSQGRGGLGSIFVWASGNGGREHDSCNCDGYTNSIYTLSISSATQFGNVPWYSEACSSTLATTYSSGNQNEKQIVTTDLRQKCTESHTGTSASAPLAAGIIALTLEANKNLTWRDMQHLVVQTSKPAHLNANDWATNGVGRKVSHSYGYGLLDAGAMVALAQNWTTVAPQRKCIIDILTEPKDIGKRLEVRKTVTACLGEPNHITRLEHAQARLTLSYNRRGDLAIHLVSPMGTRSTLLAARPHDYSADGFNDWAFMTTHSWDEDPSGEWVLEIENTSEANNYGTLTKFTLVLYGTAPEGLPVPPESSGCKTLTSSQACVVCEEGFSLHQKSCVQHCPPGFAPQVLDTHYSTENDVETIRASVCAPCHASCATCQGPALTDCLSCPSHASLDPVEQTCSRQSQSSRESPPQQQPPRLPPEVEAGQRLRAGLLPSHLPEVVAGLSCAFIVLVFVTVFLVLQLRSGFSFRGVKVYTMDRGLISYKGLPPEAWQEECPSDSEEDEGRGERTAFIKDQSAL

CC(COc1ccccc1)N(CCCl)Cc1ccccc1 (stereo not drawn)
inactive: [1] | [2] | [7]
active: [3] 16.5 µM | [4] 10.4 µM | [5] 20.8 µM | [6] 18.5 µM | [8] 13.1 µM | [9] 18.5 µM | [10] 16.5 µM

O=C(c1ccc(OCCN2CCCCC2)cc1)c1c(-c2ccc(O)cc2)sc2cc(O)ccc12
inactive: [1] | [2] | [12] | [13] | [7] | [9]
active: [11] 20.8 µM | [4] 16.5 µM | [8] 20.8 µM | [10] 3.69 µM

CC(C)(Oc1ccc(C2CC2(Cl)Cl)cc1)C(=O)O (stereo not drawn)
inactive: [1] | [2] | [14]

Cn1c(=O)c2[nH]cnc2n(C)c1=O
inactive: [1] | [2] | [14]

CN(Cc1cnc2nc(N)nc(N)c2n1)c1ccc(C(=O)N[C@@H](CCC(=O)O)C(=O)O)cc1
active: [11] 0.0329 µM | [4] 0.0369 µM | [16] 0.0131 µM | [14] 79.4 µM | Furin (Homo sapiens) 19.1 µM
inactive: [1] | [2] | [5] | [15] | [13] | [9] | [10] | [17]

CC(CCc1ccc(O)cc1)NCCc1ccc(O)c(O)c1 (stereo not drawn)
inactive: [1] | [2] | [3] | [5] | [15] | [13] | [7] | [8] | [9] | [10] | [17]
active: [4] 9.27 µM | [12] 5.85 µM

NCCc1cnc[nH]1
inactive: [1] | [2]

O=C1N(c2ccccc2)c2ccccc2C1(Cc1ccncc1)Cc1ccncc1
inactive: [1] | [2]

CCOC(=O)C(C)(C)Oc1ccc(Cl)cc1
inactive: [1] | [2]

CCC1(c2ccccc2)C(=O)NCNC1=O
inactive: [1] | [2] | [18] | [5] | [12] | [19] | [6] | [15] | [13] | [7] | [8] | [9] | [10] | [16] | [17] | [14]

Clc1ccc2nsnc2c1NC1=NCCN1
active: [3] 26.1 µM | [10] 7.37 µM
inactive: [1] | [2] | [4] | [5] | [12] | [19] | [15] | [13] | [7] | [8] | [9] | [17]
